This note sets out measurements from PubChem BioAssay (Tox21).

Results filed as inconclusive are left out. Calls of active or inactive are those of the source. The call rests on the fitted dose curve.
On the % scale 0 is the no-effect control and ±100 the full control effect.

A short description of the first test: p53 small molecule agonists, cell-based qHTS assay with human liver microsomes (AID 1963577). To be noted: HCT-116 p53RE-bla with human liver microsomes, ratio, 16 h; series mostly up to 66 µM; activation: at the top concentration. In outline:
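Cells carrying a p53-responsive bla reporter were rested 5 h (37 C, 5% CO2) before compound transfer. Human liver microsomes plus NADPH, 0.5 mg/mL final apiece, supplied metabolism during the 16 h 37 C exposure.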
Take `S=C=NCCc1ccccc1`: the “activation” value was -2.9% (inactive).
As to `Clc1cc(Cl)c(-c2cc(Cl)c(Cl)cc2Cl)cc1Cl`, the “activation” value is -0.206% [at 30.3 µM] (inactive).
In the case of `CC1=C2C[C@H]3[C@@H](CC=C4C[C@@H](O)CC[C@@]43C)[C@@H]2CC[C@]12O[C@@H]1C[C@H](C)CN[C@H]1[C@H]2C`, the “activation” value is -4.11% [at 30.3 µM] (inactive).
On to `Cc1nc2ccccc2c(=O)n1-c1ccccc1Cl`, for which the “activation” value is -2.17% (inactive).
With `ClC1=C(Cl)[C@]2(Cl)[C@H]3[C@H]([C@@H]4C=C[C@H]3C4)[C@@]1(Cl)C2(Cl)Cl`, the Potency result was “inactive”.
For `CC(C)[C@@H](C(=O)O[C@@H](C#N)c1cccc(Oc2ccccc2)c1)c1ccc(Cl)cc1`, the Potency entry is “inactive”.
On to `O=C(Cl)c1ccc(Cl)cc1`, for which the “activation” value was -1.5% (inactive).
For `CCCCOCN(C(=O)CCl)c1c(CC)cccc1CC`, the “activation” value is -15.8% (inactive).
The same measure, in the same setting: the same measure for `Nc1ccc([N+](=O)[O-])cc1Cl`: -0.147% (inactive).
Turning to `CCCCP(CCCC)CCCC`, the “activation” value was 2.3% (inactive).
As to `CC(C)c1c(CN(C)C(C)Cc2ccccc2)n(C)n(-c2ccccc2)c1=O` (stereo not drawn), the “activation” value is 1.21% [at 30.3 µM] (inactive).
On to `C[C@]12C/C(=C/O)C(=O)C[C@@H]1CC[C@@H]1[C@@H]2CC[C@@]2(C)[C@H]1CC[C@]2(C)O`, for which the “activation” value is 4.99% (inactive).
With `ClC1=C(Cl)[C@]2(Cl)[C@H]3[C@H]([C@H]4C=C[C@H]3C4)[C@@]1(Cl)C2(Cl)Cl`, the “activation” value was -4.91% (inactive).
As for `COC(=O)C(c1ccccc1)C1CCCCN1` (stereo not drawn), the “activation” value is 0.319% (inactive).
Regarding `CN1C(=O)[C@@H](NC(=O)c2cc3ccccc3[nH]2)N=C(c2ccccc2)c2ccccc21`, the “activation” value is -2.01% [at 30.3 µM] (inactive).
Take `CCO[C@H]1O[C@@H]2OC3(C)CC[C@H]4[C@H](C)CC[C@@H]([C@H]1C)[C@@]24OO3`: the “activation” value was -12.2% [at 30.3 µM] (inactive).
For the compound `O=NN(CCO)CCO`, the “activation” value was -0.159% (inactive).
On to `CCOC(=O)C(Cl)Cc1cc(-n2nc(C)n(C(F)F)c2=O)c(F)cc1Cl` (stereo not drawn), for which the “activation” value was -4.81% (inactive).
Take `C[C@H]1O[C@@H](O[C@H]2[C@@H](O)C[C@H](O[C@H]3[C@@H](O)C[C@H](O[C@H]4CC[C@@]5(C)[C@H](CC[C@@H]6[C@@H]5CC[C@]5(C)[C@@H](C7=CC(=O)OC7)CC[C@]65O)C4)O[C@@H]3C)O[C@@H]2C)C[C@H](O)[C@@H]1O`: the “activation” value was -10.6% [at 30.3 µM] (inactive).
In the case of `[O-][Br+2]([O-])O`, the “activation” value is -2.31% [at 30.3 µM] (inactive).
On to `C[C@@H]1C[C@@H]([C@H](O)CC2CC(=O)NC(=O)C2)C(=O)[C@@H](C)C1`, for which the Potency entry was “inactive”.
Turning to `Nc1c(Cl)c(F)nc(OCC(=O)O)c1Cl`, the “activation” value is -0.931% (inactive).
Same read-out and setting: the value for `OC(Cc1ccccc1Cl)(Cn1[nH]cnc1=S)C1(Cl)CC1` (stereo not drawn) was -9.39% (inactive).
With `N#CC(C#N)=C(C#N)C#N`, the “activation” value is -5.17% (inactive).
Take `CC1COC(Cn2cncn2)(c2ccc(Oc3ccc(Cl)cc3)cc2Cl)O1` (stereo not drawn): the “activation” value was -14.1% (inactive).
Consider `CC1CCCC1`, for which the “activation” value is 0.201% (inactive).
Take `COCC(C)N(C(=O)CCl)c1c(C)csc1C` (stereo not drawn): the “activation” value is -19.2% (inactive).
In the case of `N[C@@H](Cc1ccc(Oc2cc(I)c(O)c(I)c2)c(I)c1)C(=O)O`, the “activation” value was -5.51% [at 30.3 µM] (inactive).
For `CCOc1cc(Oc2ccc(C(F)(F)F)cc2Cl)ccc1[N+](=O)[O-]`, the Potency entry was “inactive”.
With `CC(Cc1ccccc1)NCCn1cnc2c1c(=O)n(C)c(=O)n2C` (stereo not drawn), the “activation” value is -2.55% (inactive).
`Cc1ccc([N+](=O)[O-])[c]2c1[O][Hg]2`: the “activation” value is -7.46% [at 30.3 µM] (inactive).
The same measure, in the same setting: the value for `CC1(C)C(C(=O)OC(C#N)c2cccc(Oc3ccccc3)c2)C1(C)C` (stereo not drawn) was -12.9% (inactive).
For `C=C(C)C(=O)[O][Sn]([CH2]CCC)([CH2]CCC)[CH2]CCC`, the “activation” value was -12.7% (inactive).
With `CCCN(CC1CC1)c1c([N+](=O)[O-])cc(C(F)(F)F)cc1[N+](=O)[O-]`, the “activation” value is 0.313% (inactive).
Turning to `COc1ccc(Cc2nccc3cc(OC)c(OC)cc23)cc1OC`, the “activation” value is 5.46% [at 30.3 µM] (inactive).
`COC1=CC(=O)O[C@@H](/C=C/c2ccc3c(c2)OCO3)C1`: the “activation” value is -7.4% (inactive).
With `Brc1ccc(Oc2ccc(Br)cc2Br)c(Br)c1`, the “activation” value was -2.23% (inactive).
Same read-out and setting: the value for `CC(C)N1C(=O)N(c2ccccc2)CSC1=NC(C)(C)C` was 0.419% (inactive); that for `COC(=O)COc1ccc(Cl)cc1Cl` was -0.689% (inactive).

A further test is described as follows: p53 small molecule agonists, cell-based qHTS assay with rat liver microsomes (AID 1963578). To be noted: HCT-116 p53RE-bla, beta-lactamase ratio, 16 h; series mostly up to 66 µM; activation: at the top concentration. Put shortly:
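Fluorescence from a beta-lactamase reporter under a p53 response element was measured after cells had been incubated 16 h at 37 C with test compound and rat liver microsomes plus NADPH (0.5 mg/mL final each).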
In general terms: In qHTS, concentration-response curves come from the screen itself.
Take `S=C=NCCc1ccccc1`: the “activation” value is 5.27% (inactive).
With `Clc1cc(Cl)c(-c2cc(Cl)c(Cl)cc2Cl)cc1Cl`, the “activation” value is -0.404% [at 30.3 µM] (inactive).
For the compound `CC1=C2C[C@H]3[C@@H](CC=C4C[C@@H](O)CC[C@@]43C)[C@@H]2CC[C@]12O[C@@H]1C[C@H](C)CN[C@H]1[C@H]2C`, the “activation” value is -1.88% [at 30.3 µM] (inactive).
Same read-out and setting: the value for `Cc1nc2ccccc2c(=O)n1-c1ccccc1Cl` was 0.468% (inactive).
As for `ClC1=C(Cl)[C@]2(Cl)[C@H]3[C@H]([C@@H]4C=C[C@H]3C4)[C@@]1(Cl)C2(Cl)Cl`, the Potency result was “inactive”.
Take `CC(C)[C@@H](C(=O)O[C@@H](C#N)c1cccc(Oc2ccccc2)c1)c1ccc(Cl)cc1`: the Potency result was “inactive”.
Turning to `O=C(Cl)c1ccc(Cl)cc1`, the “activation” value was 0.477% (inactive).
For the compound `CCCCOCN(C(=O)CCl)c1c(CC)cccc1CC`, the “activation” value was -4.82% (inactive).
In the case of `Nc1ccc([N+](=O)[O-])cc1Cl`, the “activation” value was 0.0734% (inactive).
With `CCCCP(CCCC)CCCC`, the “activation” value is -0.0599% (inactive).
On to `CC(C)c1c(CN(C)C(C)Cc2ccccc2)n(C)n(-c2ccccc2)c1=O` (stereo not drawn), for which the “activation” value is -0.352% [at 30.3 µM] (inactive).
Regarding `C[C@]12C/C(=C/O)C(=O)C[C@@H]1CC[C@@H]1[C@@H]2CC[C@@]2(C)[C@H]1CC[C@]2(C)O`, the Potency result was “inactive”.
On to `ClC1=C(Cl)[C@]2(Cl)[C@H]3[C@H]([C@H]4C=C[C@H]3C4)[C@@]1(Cl)C2(Cl)Cl`, for which the “activation” value is -0.309% (inactive).
In the case of `COC(=O)C(c1ccccc1)C1CCCCN1` (stereo not drawn), the “activation” value was 0.446% (inactive).
Same read-out and setting: the same measure for `CN1C(=O)[C@@H](NC(=O)c2cc3ccccc3[nH]2)N=C(c2ccccc2)c2ccccc21`: -2.73% [at 30.3 µM] (inactive); for `CCO[C@H]1O[C@@H]2OC3(C)CC[C@H]4[C@H](C)CC[C@@H]([C@H]1C)[C@@]24OO3`: -7.68% [at 30.3 µM] (inactive); for `O=NN(CCO)CCO`: -0.229% (inactive).
On to `CCOC(=O)C(Cl)Cc1cc(-n2nc(C)n(C(F)F)c2=O)c(F)cc1Cl` (stereo not drawn), for which the “activation” value was 1.22% (inactive).
Regarding `C[C@H]1O[C@@H](O[C@H]2[C@@H](O)C[C@H](O[C@H]3[C@@H](O)C[C@H](O[C@H]4CC[C@@]5(C)[C@H](CC[C@@H]6[C@@H]5CC[C@]5(C)[C@@H](C7=CC(=O)OC7)CC[C@]65O)C4)O[C@@H]3C)O[C@@H]2C)C[C@H](O)[C@@H]1O`, the Potency result is “inactive”.
In the case of `[O-][Br+2]([O-])O`, the “activation” value was -1.1% [at 30.3 µM] (inactive).
Take `C[C@@H]1C[C@@H]([C@H](O)CC2CC(=O)NC(=O)C2)C(=O)[C@@H](C)C1`: the Potency result is “inactive”.
`Nc1c(Cl)c(F)nc(OCC(=O)O)c1Cl`: the “activation” value was -3.35% (inactive).
Same read-out and setting: the same measure for `OC(Cc1ccccc1Cl)(Cn1[nH]cnc1=S)C1(Cl)CC1` (stereo not drawn): 6.42% (inactive); for `N#CC(C#N)=C(C#N)C#N`: -0.211% (inactive); for `CC1COC(Cn2cncn2)(c2ccc(Oc3ccc(Cl)cc3)cc2Cl)O1` (stereo not drawn): 5.74% (inactive).
As for `CC1CCCC1`, the “activation” value was -0.734% (inactive).
Turning to `COCC(C)N(C(=O)CCl)c1c(C)csc1C` (stereo not drawn), the “activation” value is -5.38% (inactive).
For `N[C@@H](Cc1ccc(Oc2cc(I)c(O)c(I)c2)c(I)c1)C(=O)O`, the “activation” value is 2.45% [at 30.3 µM] (inactive).
In the case of `CCOc1cc(Oc2ccc(C(F)(F)F)cc2Cl)ccc1[N+](=O)[O-]`, the Potency result is “inactive”.
Take `CC(Cc1ccccc1)NCCn1cnc2c1c(=O)n(C)c(=O)n2C` (stereo not drawn): the “activation” value is -2.02% (inactive).
For `Cc1ccc([N+](=O)[O-])[c]2c1[O][Hg]2`, the “activation” value is -12.8% [at 30.3 µM] (inactive).
Take `CC1(C)C(C(=O)OC(C#N)c2cccc(Oc3ccccc3)c2)C1(C)C` (stereo not drawn): the Potency result is “inactive”.
As for `C=C(C)C(=O)[O][Sn]([CH2]CCC)([CH2]CCC)[CH2]CCC`, the “activation” value is -5.65% (inactive).
Take `CCCN(CC1CC1)c1c([N+](=O)[O-])cc(C(F)(F)F)cc1[N+](=O)[O-]`: the “activation” value was 0.399% (inactive).
Consider `COc1ccc(Cc2nccc3cc(OC)c(OC)cc23)cc1OC`, for which the “activation” value is 1.26% [at 30.3 µM] (inactive).
In the case of `COC1=CC(=O)O[C@@H](/C=C/c2ccc3c(c2)OCO3)C1`, the “activation” value was -4.99% (inactive).
On to `Brc1ccc(Oc2ccc(Br)cc2Br)c(Br)c1`, for which the “activation” value is 1.32% (inactive).
`CC(C)N1C(=O)N(c2ccccc2)CSC1=NC(C)(C)C`: the “activation” value is 5.78% (inactive).
As to `COC(=O)COc1ccc(Cl)cc1Cl`, the “activation” value was 0.203% (inactive).
